{"source": "the supplement of paper PMC8975748", "note": "Counter-ions that a name gives are not always drawn.", "data": [{"system": "Saccharomyces cerevisiae BY4741 SeMeCo community", "test": "z-score of subpopulation abundance vs DMSO median, subpopulation auxotrophic for HLUM; higher = larger share of this subpopulation than in DMSO controls", "conditions": "10 µM; 24 h; SM minimal medium; subpopulation (auxotrophy): HLUM", "experimental": "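Fluorescent four-plasmid SeMeCo (self-establishing metabolically cooperating S. cerevisiae BY4741 community; plasmids pH-mRuby2, pL-mWasabi, pU-eCFP, pM-TagRFP657) was grown 24 h in minimal SM medium with each Selleck FDA-approved drug at 10 µM in 384-well plates. Cells were fixed and imaged by high-content confocal microscopy. For each auxotrophic subpopulation (and the prototroph), a z-score gives the deviation from the DMSO vehicle-control population median.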", "values": [{"smiles": "NCCc1c[nH]c2ccc(O)cc12", "note": "[Serotonin HCl]", "z-score of subpopulation abundance": 0.3}, {"smiles": "C[N+](C)(C)CCCCCCCCCC[N+](C)(C)C", "note": "[Decamethonium Bromide]", "z-score of subpopulation abundance": -0.4}, {"smiles": "CCOC(=O)Nc1ccc(NCc2ccc(F)cc2)cc1N", "note": "[Retigabine 2HCl]", "z-score of subpopulation abundance": -0.39}, {"smiles": "O=c1[nH]c2ccccc2n1CCCN1CCC(n2c(=O)[nH]c3cc(Cl)ccc32)CC1", "note": "[Domperidone]", "z-score of subpopulation abundance": 0.88}, {"smiles": "O=C(O[C@H]1C[N+]2(CCCOc3ccccc3)CCC1CC2)C(O)(c1cccs1)c1cccs1", "note": "[Aclidinium Bromide]", "z-score of subpopulation abundance": -0.18}, {"smiles": "C[N+]1(C)[C@@H]2C[C@@H](OC(=O)[C@H](CO)c3ccccc3)C[C@H]1[C@@H]1O[C@@H]12", "note": "[Methscopolamine]", "z-score of subpopulation abundance": 0.24}, {"smiles": "CCCCCCCCCCCCCCCC[n+]1ccccc1", "note": "[Cetylpyridinium Chloride]", "z-score of subpopulation abundance": 49.4}, {"smiles": "C[C@H]1O[C@H](O[C@H]2[C@H](O)[C@@H](O)[C@@H](O)[C@H](O)[C@@H]2O)[C@@H](N)C[C@@H]1NC(=N)C(=O)O", "note": "[Kasugamycin hydrochloride]", "z-score of subpopulation abundance": -0.04}, {"smiles": "COC(=O)C1=CCCN(C)C1", "note": "[Arecoline HBr]", "z-score of subpopulation abundance": -0.09}, {"smiles": "C=CCN1C[C@H](C(=O)N(CCCN(C)C)C(=O)NCC)C[C@@H]2c3cccc4[nH]cc(c34)C[C@H]21", "note": "[Cabergoline]", "z-score of subpopulation abundance": 0.78}, {"smiles": "Cc1cc(O)ccc1Cl", "note": "[Chlorocresol]", "z-score of subpopulation abundance": -0.16}, {"smiles": "O=c1cccc2n1C[C@@H]1CNC[C@H]2C1", "note": "[Cytisine]", "z-score of subpopulation abundance": -0.32}, {"smiles": "CN[C@@H]1[C@@H](O)[C@@H](O[C@@H]2[C@@H](O)[C@H](O[C@H]3O[C@H]([C@@H](C)O)[C@@H](O)[C@H](O)[C@H]3N)[C@@H](N)C[C@H]2N)OC[C@]1(C)O", "note": "[Geneticin (G418 Sulfate)]", "z-score of subpopulation abundance": -0.56}, {"smiles": "CN(C)[C@@H]1C(=O)C(C(N)=O)=C(O)[C@@]2(O)C(=O)C3=C(O)c4c(O)cccc4[C@@](C)(O)[C@H]3[C@H](O)[C@@H]12", "note": "[Oxytetracycline Dihydrate]", "z-score of subpopulation abundance": -0.3}, {"smiles": "CN1[C@@H]2C[C@@H](OC(=O)[C@H](CO)c3ccccc3)C[C@H]1[C@@H]1O[C@@H]12", "note": "[Scopolamine HBr]", "z-score of subpopulation abundance": -0.88}, {"smiles": "CC[N+](C)(CC)CCOC(=O)C(O)(c1ccccc1)c1ccccc1", "note": "[Methylbenactyzine Bromide]", "z-score of subpopulation abundance": -1.18}, {"smiles": "Nc1nc(N)nc(NC2CC2)n1", "note": "[Cyromazine]", "z-score of subpopulation abundance": 1.21}, {"smiles": "C[CH2][Hg][S]c1ccccc1C(=O)[O-].[Na+]", "note": "[Thimerosal]", "z-score of subpopulation abundance": 63.5}, {"smiles": "CC(C)=CCOc1c2occc2cc2ccc(=O)oc12", "note": "[Imperatorin]", "z-score of subpopulation abundance": 0.23}, {"smiles": "Nc1ccncc1", "note": "[4-Aminopyridine]", "z-score of subpopulation abundance": -0.46}, {"smiles": "C=CN1CCCC1=O.II", "note": "[Povidone iodine]", "z-score of subpopulation abundance": 0.32}, {"smiles": "CN1C(=O)COc2c(C(=O)NC3CN4CCC3CC4)cc(Cl)cc21", "note": "(centres undefined) [Azasetron HCl]", "z-score of subpopulation abundance": 0.19}, {"smiles": "C[C@@H]1CC[C@H]2[C@@H](C)C(=O)O[C@@H]3O[C@@]4(C)CC[C@@H]1[C@]32OO4", "note": "[Artemisinin]", "z-score of subpopulation abundance": -0.59}, {"smiles": "CCN(C)C(=O)Oc1cccc([C@H](C)N(C)C)c1", "note": "[Rivastigmine]", "z-score of subpopulation abundance": -0.15}, {"smiles": "CC1(C)SC2C(N)C(=O)N2C1C(=O)O", "note": "(centres undefined) [6-Aminopenicillanic acid]", "z-score of subpopulation abundance": -0.72}, {"smiles": "CCN(C)C(=O)Oc1cccc([C@H](C)N(C)C)c1", "note": "[Rivastigmine Tartrate]", "z-score of subpopulation abundance": -0.16}, {"smiles": "C#C[C@]1(O)C=C[C@H]2[C@@H]3CCC4=CC(=O)CC[C@@H]4[C@H]3CC[C@@]21CC", "note": "[Gestodene]", "z-score of subpopulation abundance": -0.58}, {"smiles": "CN(C)[C@@H]1C(=O)C(C(N)=O)=C(O)[C@@]2(O)C(=O)C3=C(O)c4c(O)cccc4[C@@](C)(O)[C@H]3[C@H](O)[C@@H]12", "note": "[Oxytetracycline (Terramycin)]", "z-score of subpopulation abundance": 0.26}, {"smiles": "Oc1cccc2cccnc12", "note": "[8-Hydroxyquinoline]", "z-score of subpopulation abundance": 0.11}, {"smiles": "C=C[C@H]1CN2CC[C@H]1C[C@H]2[C@H](O)c1ccnc2ccccc12", "note": "[Cinchonidine]", "z-score of subpopulation abundance": 0.1}, {"smiles": "CNC1CC(N)C(O)C(OC2OC(CO)C(O)C3OC4(OC(C(N)CO)C(O)C(O)C4O)OC23)C1O", "note": "(centres undefined) [Hygromycin B]", "z-score of subpopulation abundance": -0.53}, {"smiles": "C[N+]12CCC(CC1)C(OC(=O)C(O)(c1ccccc1)c1ccccc1)C2", "note": "(centres undefined) [Clidinium Bromide]", "z-score of subpopulation abundance": 0.51}, {"smiles": "COc1ccc2c(c1)[C@]13CCCC[C@@H]1[C@H](C2)N(C)CC3", "note": "[Dextromethorphan hydrobromide hydrate]", "z-score of subpopulation abundance": -0.5}, {"smiles": "O=[N+]([O-])C(Br)(CO)CO", "note": "[Bronopol]", "z-score of subpopulation abundance": 0.53}]}]}
